Tgondii IFNg – T. gondii growth inhibition with IFN-gamma, primary screen, cell-based | Toxoplasma gondii growth in IFN-gamma-treated host cells; stronger effect = lower value | 69,000 tested, 3.8% active | AID 1259416, 2018 | activity change, negative = inhibition, % (no concentration beside the values); in the data active = activity change below about -70%, passing the limit was not always enough;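 also: host cells are HeLa cells infected with Toxoplasma gondii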
Active calls of the source: *; i = inactive; ! = a repeat was not active. The full list was thinned out, with hits kept by preference.

SMILES	Tgondii IFNg
O=c1nc(SCc2ccc(Cl)cc2)nc(-c2ccccc2)[nH]1	-43.6
CCCCS(=O)(=O)N1CCC2(CC2C(=O)N(C)Cc2ccccn2)C1 (stereo unspecified)	113.9
O=C(c1n[nH]c2c1CCCCCC2)N1CCCN(c2ccccn2)CC1	9.9
O=C(Cc1ccc(Cl)cc1)NCCc1csc(-c2cccc(F)c2)n1	-6.6
CCc1cc(=O)n2[nH]c(C3CCN(C(=O)CCc4cc(OC(C)C)no4)C3)cc2n1 (stereo unspecified)	11.7
CCCC(=O)N1CCc2c([nH]c3ccccc23)C12C(=O)Nc1ccc(Br)cc12 (stereo unspecified)	-81.6*
CN(C)S(=O)(=O)c1ccc(CNC(=O)c2ccc(N3CCCCC3)cc2)cc1	30.2
COc1ccccc1NC(=O)c1cccc(-c2cc3ccccc3oc2=O)c1	26.3
O=C(CCc1ccc(F)cc1)N1C[C@H]2C[C@H](O)[C@@H](O)C[C@H]2C1	1.5
CCc1cnc(N2CCC3(CC2)NC(=O)CC3c2ccncc2)nc1 (stereo unspecified)	-6.9
Cc1nc(-c2ccc(Cl)cc2)sc1CCNC(=O)C(=O)Nc1ccc2c(c1)OCO2	-89.8*
CC1N(Cc2cccnc2)C(=O)COC12CCN(Cc1cnn(C)c1)CC2 (stereo unspecified)	4.3
COc1ccc(-c2ccc(C(=O)N3CCCC(c4ccccc4)CC3)cn2)cc1 (stereo unspecified)	-27.5
CN1CC[C@@]2(CN(c3ncc(F)cn3)C[C@H]2c2ccccc2)C1=O	-1.4
CS(=O)(=O)c1ccc(C(=O)Nc2ccccc2Cl)cc1	22.6
CN(C)CCCN(Cc1ccccn1)Cc1cn[nH]c1C(C)(C)C	-11.4
Cc1ccc2c(c1)CCCN2CCn1c(=O)[nH]c2ccc(C)cc2c1=O	-82.3*
O=C(c1ccc(F)cc1)N1c2ccccc2Sc2ccc(C(F)(F)F)cc21	-76.4*
Cn1cc(-c2cnc(-c3ccccc3)nc2)cc1C(=O)NCCC#N	7.9
CN1c2ccccc2C(=O)N2CCc3c([nH]c4ccccc34)C21 (stereo unspecified)	-80.2*
CCOc1ccc(NC(=O)c2nnn(Cc3nc(-c4ccc(OC)cc4OC)oc3C)c2C)cc1	221.8
O=C(Nc1ccccc1)c1cc2n(n1)CCN(C(=O)c1csnn1)C2	38.6
Cn1c2ccccc2c2c1cc(C(=O)N1CCN(c3ccncc3)CC1)n2S(C)(=O)=O	-56.3
Cc1[nH]nc2ccc(-c3cncc(OC[C@@H](N)Cc4ccccc4)c3)cc12	-77.7*
CN1CCN(c2ncnc3ccc(-c4cccc(-c5ccn[nH]5)c4)cc23)CC1	-79.2*
SMILES	Tgondii IFNg
Cc1nc(CN2CCC3(CC2)COCCN3S(C)(=O)=O)cs1	-5.5
CC1c2ncc(CNC(=O)C3CC3)n2CCN1Cc1ccccn1 (stereo unspecified)	11.3
Cc1cc(C)c2nc(C)cc(C(=O)Nc3ccccc3-c3ccccc3)c2c1	-29.6
CC(C)(C)OC(=O)N1CCCN(C(=O)Nc2ccc(C(F)(F)F)cc2)CC1	-85.8*
O=C(c1ccco1)N1C[C@H](OCCCn2cccn2)[C@@H]2OCCC[C@@H]21	7.5
O=C(NCc1cccc(Cl)c1)c1c(O)c2cccnc2n(-c2ccc(F)cc2)c1=O	127.5
Cc1cnn(Cc2cccc(Cl)c2)c1NC(=O)C1=NNC(=O)CC1	20.3
COc1cc(C)c(C(c2ccc(N(C)C)cc2)c2ccc(N(C)C)cc2)cc1C	-96.7*
COc1cccc(OC)c1C(=O)c1ccncc1	-23.8
O=S(=O)(c1ccc(F)cc1F)N1CCc2nc(-c3ccccc3)sc2C1	37.2
O=C(CN1C(=O)CCc2cc(S(=O)(=O)N3CCCCC3)ccc21)N1CCN(c2ccccc2)CC1	-21.5
CNCCn1c(=O)c2cc(OC)c(OC)cc2c2cnc3cc4c(cc3c21)OCO4	-79.9*
COc1ccc(NC(=O)Cn2ncc3c(N4CCN(c5ccccn5)CC4)ncnc32)cc1Cl	119.9
CN1CCC2(CC1)CN(S(=O)(=O)c1ccc(C#N)cc1)Cc1ccccc12	2.3
CN(C)c1ccc(CNC(=O)c2nc(Nc3ccccc3)c3ccccc3n2)cc1	-69.9
CCn1c(C2CCCN(C(=O)c3ccc4c(c3)nnn4C)C2)nn(C)c1=O (stereo unspecified)	3.3
Cc1c(N(C)C)c(=O)n(-c2ccccc2)n1C	8.3
COc1ccc(C[C@H](NC(=O)[C@H](C)NC(=O)CN2CCOCC2)C(=O)N[C@@H](Cc2ccccc2)C(=O)[C@]2(C)CO2)cc1	-73.8*
CCN(CC)S(=O)(=O)c1ccc2oc3ccc(S(=O)(=O)N(CC)CC)cc3c2c1	-7.8
CN(Cc1ccccc1)C1CCN(C(=O)c2ccncc2)C(C(=O)O)C1 (stereo unspecified)	-0.7
COc1cncc(C(=O)Nc2ccc(C)c(F)c2)c1	-15.2
O=C(N[C@@H](CO)[C@H](O)c1ccc([N+](=O)[O-])cc1)C(Cl)Cl	-8.0
CCOC(=O)c1cc(CSc2n[nH]c(=O)n2-c2ccccc2C(F)(F)F)on1	7.4
c1ccc(Oc2nc(NCc3ccco3)nc(NCc3ccco3)n2)cc1	-17.8
CS(=O)(=O)NC1CC2(CCN(C(=O)c3cncnc3)C2)C1 (stereo unspecified)	5.8
SMILES	Tgondii IFNg
COc1cccc(N2CC3(CCN(C(=O)Nc4cccc(C)c4)C3)CC2=O)c1 (stereo unspecified)	7.8
COc1ccc(N2CCN(C(=O)c3cc4cccnc4n(Cc4ccc(F)cc4)c3=O)CC2)cc1	32.9
CCOC(=O)N1CCC(NCc2cncn2CC(C)C)CC1	-0.8
CN1CC2(CCN(C(=O)CCc3n[nH]c4c3CCCC4)C2)OC1=O (stereo unspecified)	-24.0
Cc1ccc(S(=O)(=O)N2CCC3(CC2)NCCN=C3NCc2cccc(F)c2)c(C)c1	15.3
CC(C)(C)N=C1Nc2ncccc2NC12CCN(C(=O)c1cc(-c3cccs3)[nH]n1)CC2	26.1
O=C(O)Cn1cc(CN2CCCC2)c2ccccc21	-42.7
O=C(NCc1ccccc1)c1c(O)c2cccnc2n(-c2ccc(F)cc2)c1=O	74.8
COCC(=O)N1CCCN(Cc2ccc(C(C)=O)cc2)CC1	0.5
O=C(CN1C(=O)c2cccc3cccc(c23)C1=O)OCCCc1ccncc1	-73.4*
Cc1cccc(-c2nc(C)c(CCNS(=O)(=O)c3ccc(I)cc3)s2)c1	i
COc1ccc(-c2nc(Cn3nnc(-c4nc(-c5ccc(OC(C)C)cc5)no4)c3C)c(C)o2)cc1	16.1
Nc1cc(-c2cn[nH]c2C2CCCN(S(=O)(=O)c3ccccc3)C2)ccn1 (stereo unspecified)	-38.9
c1ccc(Cc2nc3ccccc3[nH]2)cc1	-15.9
CCCc1cc(C(=O)N2CCCC(c3[nH]c4c(C)cccc4c3-c3ccncc3)C2)no1 (stereo unspecified)	-116.2*
CCC(C(=O)N1CCC2(CC1)Nc1ccc(Cl)cc1-n1cccc12)c1ccccc1 (stereo unspecified)	-127.7*
CC(C)Cn1cncc1CNC1CCCNC1 (stereo unspecified)	-0.7
CC(C)C1CN(C(=O)N2CCOCC2)CCCN1Cc1ccc(F)cc1 (stereo unspecified)	8.0
N[C@@H]1CCCCN(c2c(F)cc3c(=O)c(C(=O)O)cn(C4CC4)c3c2Cl)C1	-9.5
O=C(COc1nc2ccccc2s1)N1c2ccccc2Sc2ccccc21	0.1
CC(NC(=O)Cn1ncc2c(N3CCN(c4ccccn4)CC3)ncnc21)c1ccccc1 (stereo unspecified)	-25.9
COc1ccccc1-c1nc(Cn2nnc(-c3nc(-c4ccccn4)no3)c2C)c(C)o1	23.0
Cc1cccc(C(=O)N2CCc3c([nH]c4ccccc34)C2c2cccc(C)c2)c1 (stereo unspecified)	i
O=C(Cc1ccc(Cl)cc1)N1CC2(CCN(Cc3ccc(C(F)(F)F)cc3)CC2)C1	-79.6*

High-throughput results deposited in PubChem by Broad Institute.
